Experiment [1] in a line: inhibitors of TNFa-induced NFkB p65 translocation, primary screen, imaging, HUVEC, MLSMR starter and 10KST1 sets (AID 438).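 For inhibition: signal is the nuclear over cytoplasmic p65 intensity ratio per well.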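 Note: compound added about 3h40 before a 20 min TNFalpha stimulation.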 To be noted: HUVEC TNFa-induced p65 nuclear translocation; cell count: measured here: nuclei count (cytotoxicity indicator), at 2.08 µM; inhibition: at 2 µM, stronger effect = higher value, 0% TNFa-plus-vehicle, 100% no-TNFa wells.
Experiment [2] is described as follows: inhibitors of mutant huntingtin aggregation, primary screen, imaging, exon1htt(103Q)mCFP cells, high-content imaging (AID 483;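 active = visual image review flags a hit and inhibition of aggregation exceeds 20%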;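 note: compound exposure lasted 3 days before fixation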;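 for nuclei count: percent of the per-plate median nuclei count of sample wells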). To be noted: exon1htt(103Q)mCFP cell line, aggregate imaging, at 2 µM; inhibition of aggregation: stronger effect = higher value; nuclei count: measured here: cell count, toxicity.
Experiment [3] in a line: inhibitors of E-selectin induction by TNFa, primary screen, imaging, HUVEC, immunofluorescence, MLSMR starter and 10KST1 sets (AID 487;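 active = visually confirmed hit in the image check and inhibition above 20%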;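 for inhibition: signal is fraction of cell area covered by stained E-selectin grains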;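 for nuclei count: 100% = median nuclei count of all wells on the same plate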). Particulars: HUVEC TNFalpha-induced E-selectin immunofluorescence imaging, at 2 µM; inhibition: stronger effect = higher value; nuclei count: measured here: cell number, toxicity.
Experiment [4] has as its target Voltage-gated potassium channel subunit beta-2 (Rattus norvegicus) (UniProt P62483). The experiment in a line: KvBeta enzyme negative modulators, primary screen, biochemical, NADPH fluorescence (AID 622;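 active = fluorescence slope higher than the sample average by over 3 SD, cut at about -0.22 in these data, passing the limit was not always enough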;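 note: slope of raw intensity against log time taken from 70 to 1610 s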). Particulars: recombinant KvBeta, 4-cyanobenzaldehyde reduction, at 10 µM, stronger effect = higher value.
Experiment [5] shares this target. As to the kind of experiment: KvBeta positive modulators, primary screen, biochemical, NADPH fluorescence (AID 623;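 active = NADPH fluorescence slope more negative than the mean of all samples by about 3 SD, 99.7% confidence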;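 note: fluorescence intensity change per second fitted from 20 to 320 s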). To be noted: Recombinant KvBeta, NADPH fluorescence decrease slope, 10 min; at 10 µM; stronger effect = lower value.
For experiment [6], the target named is Alpha-2C adrenergic receptor (Homo sapiens) (UniProt P18825). As to the kind of experiment: modulators of alpha2C/GIRK thallium flux, primary screen, cell-based, HEK293 alpha2C/GIRK1/2 (AID 624;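 active = fluorescence slope after compound addition differing from the mean of all screened samples at 99.7% confidence, in either direction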;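 note: slope of fluorescence ratio to pre-addition baseline per second over 15 to 24 s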). To be noted: thallium flux BTC fluorescence, at 10 µM, actives lie on both sides.
The nature of experiment [7]: inhibitors of Sendai virus-induced IRF3 signaling, primary screen, TLR/RLR signaling modifier project, cell-based, Sendai virus stimulus, luciferase, 10K MLSCN set (AID 602276;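 active = inhibition at or above 50% at 10 µM; inactive = inhibition below 50%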;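 note: firefly luciferase from ISG56 promoter only with Renilla not read in this screen; 0% = Sendai virus plus DMSO and 100% = medium plus DMSO without virus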). To be noted: HEK293 RL24 IRF3 luciferase reporter, at 10 µM, stronger effect = higher value. On the technique in general: Reporter assays use an easily measured gene product as a stand-in for the process of interest.

The nature of experiment [8]: inhibitors of poly I:C-induced TLR3 signaling, primary screen, cell-based, poly I:C stimulus, luciferase, 10K MLSCN set (AID 602277;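 active = inhibition of the reporter signal at or above 50%; inactive = inhibition below 50%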). Particulars: HEK293-TLR3 RL24 IRF3 luciferase reporter, at 10 µM, stronger effect = higher value.

The source made the active and inactive calls.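 Rule for the calls, unless noted: active = inhibition above 20% together with a positive visual image hit; inconclusive = visual image hit but inhibition not above 20%; inactive = no visual image hit.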

Chain of Voltage-gated potassium channel subunit beta-2 (Rattus norvegicus) (P62483 whole entry, looked up): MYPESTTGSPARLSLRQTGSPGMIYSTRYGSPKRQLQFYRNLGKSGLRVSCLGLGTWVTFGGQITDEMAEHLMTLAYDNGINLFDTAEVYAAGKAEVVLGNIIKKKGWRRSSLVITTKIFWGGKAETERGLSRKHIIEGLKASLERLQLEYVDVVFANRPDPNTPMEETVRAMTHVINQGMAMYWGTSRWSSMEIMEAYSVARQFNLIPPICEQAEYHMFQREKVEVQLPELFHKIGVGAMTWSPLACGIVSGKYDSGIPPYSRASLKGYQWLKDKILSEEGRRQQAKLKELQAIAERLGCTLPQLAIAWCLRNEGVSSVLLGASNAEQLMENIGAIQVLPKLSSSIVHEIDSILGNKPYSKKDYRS
Chain of Alpha-2C adrenergic receptor (Homo sapiens) (P18825 whole entry, looked up): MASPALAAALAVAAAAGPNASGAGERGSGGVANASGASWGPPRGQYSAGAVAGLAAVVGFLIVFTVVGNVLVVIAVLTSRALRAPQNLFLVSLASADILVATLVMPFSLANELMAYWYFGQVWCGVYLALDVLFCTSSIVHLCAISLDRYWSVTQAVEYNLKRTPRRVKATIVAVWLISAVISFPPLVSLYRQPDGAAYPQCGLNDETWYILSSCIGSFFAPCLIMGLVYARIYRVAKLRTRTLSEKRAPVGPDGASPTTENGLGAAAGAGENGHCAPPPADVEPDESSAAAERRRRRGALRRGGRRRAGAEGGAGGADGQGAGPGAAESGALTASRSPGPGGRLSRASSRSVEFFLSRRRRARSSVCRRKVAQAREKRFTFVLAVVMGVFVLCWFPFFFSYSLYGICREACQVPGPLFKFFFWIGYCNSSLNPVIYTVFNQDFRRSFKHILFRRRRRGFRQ

On to `COc1ccc(C2CC(c3ccc(OC)cc3)n3nc(N)nc3N2)cc1` (centres undefined), for which the cell count in experiment [1] came to 595. The inhibition (in general, the drop in the measured response relative to a control, in per cent) was 6.1% (inactive) in experiment [1], 28.5% (inactive) in experiment [3], 6.72% (inactive) in experiment [7] and 20.7% (inactive) in experiment [8]. The inhibition of aggregation in experiment [2] is -5.1% (inactive). In addition, the values for the nuclei count in experiment [2] and in experiment [3] were 99.7% and 102%, respectively. Further, the fluorescence slope in experiment [4] was -0.595 (inactive). In experiment [5], the NADPH fluorescence slope is -3.1e-05 (inactive). Also, in experiment [6], the slope was 0.00691 (inactive).
With `N#Cc1c(/N=C/c2cccs2)sc2c1CCCCC2`, the cell count in experiment [1] was 636. The inhibition in experiment [1] is -14.8% (inactive); in experiment [3], -14.2% (inactive); in experiment [7] it was 30.4% (inactive); in experiment [8], -5.24% (inactive). The inhibition of aggregation in experiment [2] was -34.1% (inactive). Also, the nuclei count in experiment [2] and in experiment [3] was 127% throughout. The fluorescence slope in experiment [4] was -0.598 (inactive). Also, the NADPH fluorescence slope in experiment [5] is -2.1e-05 (inactive). In addition, the slope in experiment [6] was 0.0029 (inactive).
In the case of `COc1ccccc1CNC(=O)CCNC(=O)Cn1ccc2ccccc2c1=O`, the cell count in experiment [1] turned out to be 749. Besides, the inhibition is -23.7% (inactive) in experiment [1], -16.3% (inactive) in experiment [3], 7.16% (inactive) in experiment [7] and 6.29% (inactive) in experiment [8]. Besides, the inhibition of aggregation in experiment [2] is 8.2% (inactive). Besides, the nuclei count is 107% in experiment [2] and 116% in experiment [3]. For the same molecule, in experiment [4], the fluorescence slope is 0.0111 (inactive). For the same molecule, the NADPH fluorescence slope in experiment [5] is -1.6e-05 (inactive). In experiment [6], the slope is 0.00394 (inactive).
On to `COc1ccc(Cl)cc1-c1n[nH]c(=S)o1`, for which the cell count in experiment [1] turned out to be 546. Further, the inhibition in experiment [1] is 8.2% (inactive); in experiment [3] it was -86.8% (inactive); in experiment [7] it was 20.2% (inactive); in experiment [8], 23.5% (inactive). The inhibition of aggregation in experiment [2] is -5.3% (inactive). Also, the values for the nuclei count in experiment [2] and in experiment [3] were 104% and 111%, respectively. The fluorescence slope in experiment [4] was -0.378 (inactive). The NADPH fluorescence slope in experiment [5] is -3.6e-05 (inactive). Moreover, the slope in experiment [6] is 0.00602 (inactive).
As to `COC(=O)Nc1sc2c(c1C(N)=O)CCCCCC2`, in experiment [1], the cell count stood at 522. The inhibition in experiment [1] was 2% (inactive); in experiment [3], -53.8% (inactive); in experiment [7], 5.06% (inactive); in experiment [8] it was 17.8% (inactive). For the same molecule, the inhibition of aggregation in experiment [2] is 18.9% (inactive). Further, the nuclei count in experiment [2] came out at 95.2%; in experiment [3] it was 92%. In experiment [4], the fluorescence slope was -0.509 (inactive). Also, the NADPH fluorescence slope in experiment [5] was -5.2e-05 (inactive). The slope in experiment [6] was 0.00644 (inactive).
In the case of `COC(=O)c1cccc(NC(=O)CSc2nnc(COc3ccc(C#N)cc3)n2-c2ccccc2)c1`, the cell count in experiment [1] stood at 599. The inhibition in experiment [1] was 3.7% (inactive); in experiment [3] it was -64.7% (inactive); in experiment [7] it was -22% (inactive); in experiment [8], -18.5% (inactive). Further, the inhibition of aggregation in experiment [2] was -5.1% (inactive). Besides, the values for the nuclei count in experiment [2] and in experiment [3] were 91.2% and 120%, respectively. Also, the fluorescence slope in experiment [4] was -0.586 (inactive). In addition, the NADPH fluorescence slope in experiment [5] is 4.9e-05 (inactive). The slope in experiment [6] is 0.00802 (inactive).
Turning to `Cc1cc(C)cc(N(CC(=O)NC2CCC(C)CC2)S(=O)(=O)c2c(C)noc2C)c1` (centres undefined), the cell count in experiment [1] amounted to 753. For the same molecule, the inhibition in experiment [1] is -6.3% (inactive); in experiment [3] it was -27.2% (inactive); in experiment [7], 7.51% (inactive); in experiment [8], 32.5% (inactive). Besides, the inhibition of aggregation in experiment [2] is 12.1% (inactive). The nuclei count in experiment [2] came out at 114%; in experiment [3], 115%. Further, the fluorescence slope in experiment [4] is -0.622 (inactive). Further, the NADPH fluorescence slope in experiment [5] is -3e-05 (inactive). Moreover, in experiment [6], the slope was 0.00687 (inactive).
With `Cc1c(NC(=O)Cn2nc(C(=O)O)c3ccccc3c2=O)c(=O)n(-c2ccccc2)n1C`, the cell count in experiment [1] was 521. Besides, the inhibition in experiment [1] was -10.8% (inactive); in experiment [3], -148% (inactive); in experiment [7] it was -13.8% (inactive); in experiment [8] it was -13.3% (inactive). Besides, the inhibition of aggregation in experiment [2] was -2.1% (inactive). The nuclei count was determined as 93.8% in experiment [2] and 111% in experiment [3]. The fluorescence slope in experiment [4] is -0.541 (inactive). For the same molecule, the NADPH fluorescence slope in experiment [5] is 3.3e-05 (inactive). In addition, the slope in experiment [6] was 0.00605 (inactive).
Take `Cc1cccnc1NC(=O)CCCN1C(=O)c2ccccc2C1=O`: in experiment [1], the cell count was found to be 366. The inhibition in experiment [1] is 1.7% (inactive); in experiment [3] it was -32.4% (inactive); in experiment [7] it was 11.3% (inactive); in experiment [8] it was 10.4% (inactive). In experiment [2], the inhibition of aggregation was -11.4% (inactive). Besides, the figures for the nuclei count in experiment [2] and in experiment [3] were 102% and 87.7%, respectively. Moreover, the fluorescence slope in experiment [4] was -0.409 (inactive). The NADPH fluorescence slope in experiment [5] is -6.3e-05 (inactive). The slope in experiment [6] is 0.00485 (inactive).
With `Cc1nc(SCC(=O)Nc2cc(C)on2)c2c3c(sc2n1)CCCC3`, the cell count in experiment [1] came out at 461. Besides, the inhibition in experiment [1] is 2.5% (inactive); in experiment [3], -33.9% (inactive); in experiment [7], 6.61% (inactive); in experiment [8] it was 11.9% (inactive). For the same molecule, in experiment [2], the inhibition of aggregation is -13.2% (inactive). The figures for the nuclei count in experiment [2] and in experiment [3] were 93.7% and 110%, respectively. Further, the fluorescence slope in experiment [4] is -0.579 (inactive). Besides, the NADPH fluorescence slope in experiment [5] was -5.9e-05 (inactive). Also, the slope in experiment [6] was 0.00594 (inactive).
Turning to `CCc1ccc(NC(=O)c2cccnc2)cc1`, in experiment [1], the cell count came out at 337. For the same molecule, the inhibition in experiment [1] is -3.8% (inactive); in experiment [3] it was -14.1% (inactive); in experiment [7], -27% (inactive); in experiment [8] it was -80.3% (inactive). For the same molecule, the inhibition of aggregation in experiment [2] was 23.7% (inactive). In addition, the figures for the nuclei count in experiment [2] and in experiment [3] were 88% and 110%, respectively. The fluorescence slope in experiment [4] is -0.429 (inactive). In addition, the NADPH fluorescence slope in experiment [5] is -2.2e-05 (inactive). Moreover, the slope in experiment [6] was 0.00479 (inactive).
For `CCOCCCNC(=O)C1CCN(S(=O)(=O)c2c(C)noc2/C=C\c2ccc(OC)cc2)CC1`, the cell count in experiment [1] was found to be 345. Moreover, the inhibition in experiment [1] is 1.2% (inactive); in experiment [3] it was -122% (inactive); in experiment [7], -4.28% (inactive); in experiment [8], 0.813% (inactive). The inhibition of aggregation in experiment [2] is 32.8% (inactive). Further, the nuclei count in experiment [2] was found to be 99.9%; in experiment [3] it was 114%. In experiment [4], the fluorescence slope is -0.36 (inactive). Further, the NADPH fluorescence slope in experiment [5] is 3.9e-05 (inactive). The slope in experiment [6] was 0.00493 (inactive).
With `CC1=C(C(=O)Nc2ccccc2)C(c2cccs2)C(C#N)=C(SCC#N)N1` (centres undefined), the cell count in experiment [1] is 713. Moreover, the inhibition was -16.4% (inactive) in experiment [1], 34.7% (inactive) in experiment [3], -25.9% (inactive) in experiment [7] and -5.98% (inactive) in experiment [8]. Also, the inhibition of aggregation in experiment [2] was 27.1% (inactive). In addition, the nuclei count was 77.7% in experiment [2] and 99.1% in experiment [3]. Further, the fluorescence slope in experiment [4] was -0.525 (inactive). In addition, in experiment [5], the NADPH fluorescence slope was -6.3e-05 (inactive). Besides, the slope in experiment [6] was 0.00547 (inactive).
`COc1ccc(NC(=O)COc2ccccc2)c(OC)c1`: in experiment [1], the cell count worked out at 404. Besides, the inhibition is 8.8% (inactive) in experiment [1], 1.1% (inactive) in experiment [3], -32.8% (inactive) in experiment [7] and -89.1% (inactive) in experiment [8]. In experiment [2], the inhibition of aggregation was -15.2% (inactive). Further, the nuclei count amounted to 106% in experiment [2] and 108% in experiment [3]. Besides, the fluorescence slope in experiment [4] was -0.418 (inactive). For the same molecule, in experiment [5], the NADPH fluorescence slope was -4.6e-05 (inactive). Also, in experiment [6], the slope was 0.00449 (inactive).

Source of the values: PubChem BioAssay.
